The source of these data is the supplement of paper PMC12819154, “High-throughput peptide-centric local stability assay extends protein–ligand identification to membrane proteins, tissues and bacteria” (Nature Structural & Molecular Biology, 2025).

Compound in the assay: Nc1ncnc2c1ncn2[C@@H]1O[C@H](COP(=O)(O)OP(=O)(O)OP(=O)(O)O)[C@@H](O)[C@H]1O [adenosine 5'-triphosphate]
Kind of assay: log2 fold change of tryptic peptide abundance, ligand vs vehicle (limited proteolysis) (log2 ratio); higher = more trypsin-susceptible (destabilized). To be noted: ligand concentration: 5 mM; sample: E. coli desalted lysate; replicate design: treated before aliquoting. Here is the method:
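HT-PELSA: desalted E. coli K-12 BW25113 lysate (with 12 mM MgCl2) incubated with 5 mM ATP (pH 7) or water for 30 min at 25 C, then a 4 min trypsin pulse at 22 C. Peptides were quantified by DIA-MS (4 replicates). Value is the peptide log2 fold change (treated/control); negative = stabilized. Scale: negative = ligand-stabilized region.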
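Note: lysate desalted by size exclusion to strip endogenous ATP, peptide intensities built from DIA-NN precursor signals, and peptides missing any value discarded before comparison.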

UniProt P43672, sequence (P43672 whole entry): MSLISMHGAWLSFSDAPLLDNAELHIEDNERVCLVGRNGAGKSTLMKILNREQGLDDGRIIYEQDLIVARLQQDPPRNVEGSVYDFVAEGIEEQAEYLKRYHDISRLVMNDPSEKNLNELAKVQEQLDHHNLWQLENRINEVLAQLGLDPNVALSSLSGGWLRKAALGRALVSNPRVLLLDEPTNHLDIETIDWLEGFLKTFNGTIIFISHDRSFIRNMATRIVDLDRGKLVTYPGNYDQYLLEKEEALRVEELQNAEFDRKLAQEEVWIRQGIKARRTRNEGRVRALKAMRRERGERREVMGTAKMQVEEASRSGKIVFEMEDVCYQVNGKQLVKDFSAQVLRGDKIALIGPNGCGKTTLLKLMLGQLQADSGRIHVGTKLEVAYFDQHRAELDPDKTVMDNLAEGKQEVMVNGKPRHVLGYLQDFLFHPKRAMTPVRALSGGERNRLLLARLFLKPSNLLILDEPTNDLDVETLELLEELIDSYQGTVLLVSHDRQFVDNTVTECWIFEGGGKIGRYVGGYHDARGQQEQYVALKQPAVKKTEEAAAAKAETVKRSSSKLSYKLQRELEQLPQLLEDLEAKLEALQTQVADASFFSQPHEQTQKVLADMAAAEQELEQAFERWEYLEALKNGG
UniProt P32134, sequence (P32134 whole entry): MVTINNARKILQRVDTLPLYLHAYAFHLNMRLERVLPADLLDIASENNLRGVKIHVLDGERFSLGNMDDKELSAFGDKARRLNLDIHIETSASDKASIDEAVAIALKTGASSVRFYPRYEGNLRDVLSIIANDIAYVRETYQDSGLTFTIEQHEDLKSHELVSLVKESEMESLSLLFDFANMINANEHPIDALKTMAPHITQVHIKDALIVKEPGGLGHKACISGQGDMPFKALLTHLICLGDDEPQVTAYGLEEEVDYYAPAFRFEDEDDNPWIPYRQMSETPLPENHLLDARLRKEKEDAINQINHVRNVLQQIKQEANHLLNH
UniProt P21513, sequence (P21513 whole entry): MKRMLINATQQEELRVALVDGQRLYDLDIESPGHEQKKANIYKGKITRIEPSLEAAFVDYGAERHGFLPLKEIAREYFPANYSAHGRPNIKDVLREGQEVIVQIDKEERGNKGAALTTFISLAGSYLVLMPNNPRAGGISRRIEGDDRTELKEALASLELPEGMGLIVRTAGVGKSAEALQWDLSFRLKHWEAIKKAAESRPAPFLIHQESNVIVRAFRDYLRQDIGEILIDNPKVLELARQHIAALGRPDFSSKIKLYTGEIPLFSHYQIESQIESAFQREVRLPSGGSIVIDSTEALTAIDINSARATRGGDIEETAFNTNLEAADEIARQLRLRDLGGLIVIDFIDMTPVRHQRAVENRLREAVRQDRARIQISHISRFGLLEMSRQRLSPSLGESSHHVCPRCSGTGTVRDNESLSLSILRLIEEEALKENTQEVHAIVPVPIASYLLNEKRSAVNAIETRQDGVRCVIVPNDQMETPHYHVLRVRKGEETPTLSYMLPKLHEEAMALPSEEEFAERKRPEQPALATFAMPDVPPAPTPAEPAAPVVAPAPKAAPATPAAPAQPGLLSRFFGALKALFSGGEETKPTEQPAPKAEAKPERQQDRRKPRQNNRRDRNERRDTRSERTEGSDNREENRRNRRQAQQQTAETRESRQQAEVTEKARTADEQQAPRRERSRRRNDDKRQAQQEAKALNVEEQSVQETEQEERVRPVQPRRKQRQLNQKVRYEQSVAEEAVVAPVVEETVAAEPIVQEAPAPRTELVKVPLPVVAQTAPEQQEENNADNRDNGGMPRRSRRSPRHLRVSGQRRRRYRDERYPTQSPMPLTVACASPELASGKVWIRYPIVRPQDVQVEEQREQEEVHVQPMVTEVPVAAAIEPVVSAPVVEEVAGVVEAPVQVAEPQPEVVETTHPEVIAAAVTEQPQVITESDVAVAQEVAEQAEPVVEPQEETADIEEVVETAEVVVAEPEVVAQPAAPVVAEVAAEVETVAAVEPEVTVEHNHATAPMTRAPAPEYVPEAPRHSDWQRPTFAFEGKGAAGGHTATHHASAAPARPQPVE
UniProt P37749, sequence (P37749 whole entry): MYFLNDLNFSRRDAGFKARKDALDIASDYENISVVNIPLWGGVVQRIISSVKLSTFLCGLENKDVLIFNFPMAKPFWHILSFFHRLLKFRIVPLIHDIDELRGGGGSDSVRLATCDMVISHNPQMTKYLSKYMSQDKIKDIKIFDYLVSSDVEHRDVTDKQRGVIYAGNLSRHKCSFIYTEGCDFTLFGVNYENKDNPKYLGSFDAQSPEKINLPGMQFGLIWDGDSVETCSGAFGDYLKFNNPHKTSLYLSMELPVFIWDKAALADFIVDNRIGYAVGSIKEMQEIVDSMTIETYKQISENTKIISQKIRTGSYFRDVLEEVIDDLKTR
UniProt P06987, sequence (P06987 whole entry): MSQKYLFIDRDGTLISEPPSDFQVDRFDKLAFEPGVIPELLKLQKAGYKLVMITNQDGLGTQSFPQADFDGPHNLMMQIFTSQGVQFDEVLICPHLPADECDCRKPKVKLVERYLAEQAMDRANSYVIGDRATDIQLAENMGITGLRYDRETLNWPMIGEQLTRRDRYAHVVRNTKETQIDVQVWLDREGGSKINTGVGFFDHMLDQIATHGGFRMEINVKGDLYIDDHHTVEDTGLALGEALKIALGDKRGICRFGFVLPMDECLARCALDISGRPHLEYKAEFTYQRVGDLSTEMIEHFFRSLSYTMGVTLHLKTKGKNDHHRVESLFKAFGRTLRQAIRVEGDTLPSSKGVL
UniProt P37774, sequence (P37774 whole entry): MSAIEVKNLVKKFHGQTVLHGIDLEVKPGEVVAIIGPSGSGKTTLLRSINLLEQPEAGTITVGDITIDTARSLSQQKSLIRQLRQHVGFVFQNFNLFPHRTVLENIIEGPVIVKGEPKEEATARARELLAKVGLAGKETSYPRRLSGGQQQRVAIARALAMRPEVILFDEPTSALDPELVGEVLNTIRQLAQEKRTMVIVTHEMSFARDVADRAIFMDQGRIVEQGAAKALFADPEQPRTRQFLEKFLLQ
UniProt P37769, sequence (P37769 whole entry): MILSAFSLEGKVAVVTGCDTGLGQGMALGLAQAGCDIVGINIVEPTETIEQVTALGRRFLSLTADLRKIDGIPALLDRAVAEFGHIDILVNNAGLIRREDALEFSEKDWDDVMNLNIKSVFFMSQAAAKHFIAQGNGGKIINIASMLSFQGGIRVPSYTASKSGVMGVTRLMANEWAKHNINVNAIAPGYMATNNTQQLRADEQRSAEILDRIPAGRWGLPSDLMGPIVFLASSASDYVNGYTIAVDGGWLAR

With “UniProt P43672 (peptide sequence: LMLGQLQADSGR, peptide start residue: 364)”, the log2 fold change is -0.906.
The same measure for “UniProt P37749 (peptide sequence: YMSQDKIK, peptide start residue: 132)”: -0.295.
For “UniProt P21513 (peptide sequence: DNESLSLSILR, peptide start residue: 415)”, the log2 fold change was found to be 0.633.
In the case of “UniProt P06987 (peptide sequence: VGDLSTEMIEHFFR, peptide start residue: 290)” it was -1.32.
In the case of “UniProt P37774 (peptide sequence: TMVIVTHEMSFAR, peptide start residue: 196)” it was 1.7; in that of “UniProt P32134 (peptide sequence: ACISGQGDMPFK, peptide start residue: 221)”, -1.02.
For “UniProt P37769 (peptide sequence: LMANEWAK, peptide start residue: 171)”, the log2 fold change was -0.444.
